# Assay outcomes: PubChem, Broad Institute
# IDE exosite inh: exo-site inhibitors of human IDE, primary screen, biochemical, fluorescence anisotropy, probe displacement. Insulin-degrading enzyme (Homo sapiens), P14735. AID 1259349, 2017. purified IDE, FL-6b probe fluorescence polarization; active compounds read low. z-score at 20 µM. actives 6.3% (n = 17,000);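 active means z-score of -3 or lower, meaning strong loss of probe binding signal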;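 further: His-tagged human IDE residues 42-1019 made in E. coli with 30 nM FL-6b probe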
# Starred values were filed as active, the others as inactive. This is one part of a sample in which hits are shown more often than they occur.
SMILES,IDE exosite inh
CS(=O)(=O)N1Cc2cc(C(=O)O)nc(-c3cccc(-c4ccccc4F)c3)c2[C@H]1CCO,1.41
CNC[C@H]1OCCCC[C@@H](C)Oc2ccc(NS(=O)(=O)c3ccc(F)cc3)cc2C(=O)N([C@H](C)CO)C[C@@H]1C,0.193
CCCNC(=O)N1[C@@H](CO)[C@@H](c2ccc(C3=CCCC3)cc2)[C@@H]1CNC(=O)CC,5.03
CCC(=O)N1CC(=O)N2[C@H](CO)[C@@H](c3ccc(C#CC(C)C)cc3)[C@H]2C1,1.02
CC(C)NC(=O)N1CCCCN2[C@H](C1)[C@@H](c1ccc(C#C[C@@H](C)O)cc1)[C@@H]2CO,0.853
CN(C)C(=O)c1ccc(-c2ccc([C@@H]3[C@@H](CO)N4C(=O)CN(C(=O)CC5CC5)C[C@@H]34)cc2)cc1,1.41
Cn1cnc(S(=O)(=O)N2CCCCN3[C@H](C2)[C@@H](c2ccc(-c4cccc(F)c4)cc2)[C@@H]3CO)c1,0.693
Cc1ccccc1-c1ccccc1[C@@H]1[C@H](C#N)N(C(=O)c2cccc(F)c2)[C@H]1CO,4.02
CN1C(=O)c2cc(NS(=O)(=O)c3cccc(F)c3)ccc2OC[C@@H]2O[C@@H](CC(=O)N3CCc4ccccc4C3)CC[C@H]21,-0.562
CS(=O)(=O)N1[C@H](CO)[C@H](c2ccccc2-c2ccccc2F)[C@@H]1C#N,-0.193
COc1cccc(CN2[C@@H]3CNC[C@H]2C3c2ccc(-c3ccc(C#N)cc3)cc2)c1 (some centres not stated),0.547
COCC(=O)N1CCC2(CC1)CN(Cc1cc(F)ccc1F)[C@H](CO)c1c2c2ccc(OC)cc2n1C,-4.02*
Cn1cnc(S(=O)(=O)N2CCCCN3[C@@H](CO)[C@H](c4ccc(-c5ccccc5)cc4)[C@@H]3C2)c1,-0.126
O=C1CNC[C@H]2[C@@H](c3ccc(C#CC4CCCC4)cc3)[C@@H](CO)N12,4.59
O=C(c1ccncc1)N1CC(=O)N2[C@H](CO)[C@H](c3ccc(C#CCC4CCCC4)cc3)[C@@H]2C1,1.04
COCC(=O)N(C[C@@H]1[C@@H](c2ccccc2)[C@@H](CO)N1C(=O)NC(C)C)C(C)C,-0.464
COc1ccc2c3c(n(C)c2c1)[C@@H](CO)N(Cc1ccc(Cl)cc1)CC31CCN(CC2CC2)CC1,0.245
O=S(=O)(c1ccccc1)N1CCCCN2[C@H](CO)[C@H](c3ccc(C#Cc4ccccc4)cc3)[C@H]2C1,1.92
Cc1cccc(-c2ccc([C@H]3[C@@H](CO)N4CCCCN(Cc5cccnc5)C[C@H]34)cc2)c1,-6.79*
CCCC#Cc1ccc([C@@H]2[C@H](CO)N3C(=O)CN(C(=O)c4cccnc4)C[C@@H]23)cc1,0.553
OC[C@H]1[C@@H](c2ccc(C#CC3(O)CCCC3)cc2)[C@H]2CN(Cc3cccnc3)CCCCN21,0.433
Cc1cccc(-c2ccc([C@@H]3[C@@H](CO)N4C(=O)CN(C(=O)NC5CCCCC5)C[C@H]34)cc2)c1,-11.5*
O=C(c1cccnc1)N1CC(=O)N2[C@H](CO)[C@H](c3ccc(-c4ccc(F)cc4)cc3)[C@@H]2C1,0.282
COc1ccccc1C#Cc1ccc([C@H]2[C@@H](CO)N(C(=O)C3CC3)[C@H]2C#N)cc1,-7.54*
COc1ccc2c3c(n(C)c2c1)[C@H](CO)N(Cc1cccc(F)c1)CC31CCN(C(=O)Cc2ccccc2)CC1,-3.69*
SMILES,IDE exosite inh
COc1cccc(CN2CCCCN3[C@H](CO)[C@H](c4ccc(-c5cccc(C#N)c5)cc4)[C@@H]3C2)c1,0.952
COc1ccc(S(=O)(=O)Nc2ccc3c(c2)C(=O)N([C@H](C)CO)C[C@H](C)[C@H](CN(C)S(=O)(=O)c2ccc(Cl)cc2)OCCCC[C@H](C)O3)cc1,-0.0172
O=C(NC1CCCCC1)N1CC(=O)N2[C@H](CO)[C@@H](c3ccc(-c4cccc(F)c4)cc3)[C@@H]2C1,-13*
COc1ccc2c3c([nH]c2c1)[C@H](CO)N(C(=O)Nc1c(C)noc1C)CC31CN(CC2CCOCC2)C1,0.483
O=C(c1ccncc1)N1CC(=O)N2[C@H](C1)[C@H](c1ccc(C#CCC3CCCC3)cc1)[C@@H]2CO,3.56
N#C[C@H]1[C@@H](c2ccc(C3=CCCCC3)cc2)[C@H](CO)N1C(=O)CN1CCOCC1,-1.54
CCCC#Cc1ccc([C@H]2[C@H]3CN(C(=O)NC4CCCC4)CC(=O)N3[C@H]2CO)cc1,-0.533
O=C(Cc1ccccc1)N1CC(=O)N2[C@H](CO)[C@H](c3ccc(C#Cc4ccccc4)cc3)[C@H]2C1,-1.27
O=C(c1ccccn1)N1CC(=O)N2[C@H](C1)[C@@H](c1ccc(C#Cc3ccccc3)cc1)[C@@H]2CO,-2.86
O=C(NC1CCCCC1)N1CC(=O)N2[C@@H](CO)[C@H](c3ccc(-c4cccc(F)c4)cc3)[C@@H]2C1,-1.22
CCCNC(=O)NC[C@H]1[C@H](c2ccc(C3=CCCC3)cc2)[C@H](CO)N1C(=O)CC,0.263
CCC(=O)N1CC(=O)N2[C@H](CO)[C@@H](c3ccc(-c4ccc(C#N)cc4)cc3)[C@@H]2C1,-0.885
CO[C@H](CN(C)S(=O)(=O)c1ccc(C)cc1)[C@@H](C)CN([C@@H](C)CO)S(=O)(=O)c1cccc(Cl)c1,0.0054
